PubChem BioAssay AID1209 (Sanford-Burnham Center for Chemical Genomics, 2008)
Screen size: about 190,000 compounds; about 810 (0.43%) were called active. This is one part of a sample in which actives are shown more often than they occur. No stated cut-off is given here; in the data, active means inhibition above about 50%; inactive means the rest.

Each compound was assayed against Mannose-6-phosphate isomerase (Homo sapiens) (UniProt P34949) (assay: inhibitors of human PMI, primary screen, biochemical, fluorescence intensity, coupled assay (AID 1209;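 further: plate controls were DMSO vehicle for no effect and wells lacking substrate for full effect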)). Conditions: purified PMI enzyme, at 20 µM, hits give high values.
Sequence of Mannose-6-phosphate isomerase (Homo sapiens) (P34949 whole entry, looked up): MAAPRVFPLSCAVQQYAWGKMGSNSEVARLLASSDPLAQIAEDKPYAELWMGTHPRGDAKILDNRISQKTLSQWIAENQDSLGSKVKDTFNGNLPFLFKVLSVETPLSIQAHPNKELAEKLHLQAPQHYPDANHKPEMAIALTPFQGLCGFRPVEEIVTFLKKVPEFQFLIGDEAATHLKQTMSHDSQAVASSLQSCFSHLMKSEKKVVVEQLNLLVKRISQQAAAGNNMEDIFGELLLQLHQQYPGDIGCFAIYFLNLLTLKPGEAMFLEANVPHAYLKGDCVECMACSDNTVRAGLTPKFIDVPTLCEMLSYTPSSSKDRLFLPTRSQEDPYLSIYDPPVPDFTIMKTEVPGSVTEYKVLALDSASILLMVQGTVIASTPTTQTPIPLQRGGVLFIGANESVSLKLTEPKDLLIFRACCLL

| SMILES | inhibition |
| --- | --- |
| CCN1CCN(CCCNC(=O)C(=O)c2c(C)[nH]c3ccccc23)CC1 | -6.7% (inactive) |
| Oc1ccccc1C(=S)N1CCN(c2cccc(Cl)c2)CC1 | 22.1% (inactive) |
| COC(=O)c1cc(=O)nc2sc(-c3cccs3)nn12 | 7.5% (inactive) |
| CC(NC(=O)c1sc2ccccc2c1Cl)C1CCCO1 (configuration not stated) | 6.7% (inactive) |
| CCOC(=O)c1c(NC(=O)CN(C)C)sc(C(=O)N(CC)CC)c1C | 8.3% (inactive) |
| O=C(CN1CCN(Cc2ccccc2)CC1)Nc1ccc(-n2cnnn2)cc1 | -1.5% (inactive) |
| CC1(C)CC(=O)c2sc(NC(=O)c3ccc4ncsc4c3)nc2C1 | -7.8% (inactive) |
| Cc1cc(N/N=C\c2ccccc2)nc(-c2ccccc2O)n1 | 17.7% (inactive) |
| Cc1ccnc(N2C3CCC2CC(O)(c2ccccc2)C3)n1 (configuration not stated) | -0.2% (inactive) |
| CC(NC(=O)C(=O)N/N=C\c1cccc([N+](=O)[O-])c1)c1ccccc1 (configuration not stated) | 10.5% (inactive) |
| CCN(CC)c1ccc(NC(=O)COc2ccccc2C)cc1S(=O)(=O)Nc1ccccc1OC | 38.9% (inactive) |
| NC(=S)N/N=C/c1ccccc1 | 11.4% (inactive) |
| COc1cc(N)c(Cl)cc1Cl | -7.9% (inactive) |
| O=C(NC1CCCCCC1)C(=S)N1CCOCC1 | 61.8% (active) |
| O=C(c1cnn2c(C(F)F)cc(C3CC3)nc12)N1CCCC1 | -5.5% (inactive) |
| CCOC(=O)c1c(N)sn(-c2ccccc2C)c1=S | 61.3% (active) |
| CCOC(=O)Cc1csc(NC(=O)CC)n1 | -9.9% (inactive) |
| O=C(NNC(=S)Nc1ccccc1)c1cccs1 | -13.9% (inactive) |
| O=C(Nc1cc(S(=O)(=O)N2CCOCC2)ccc1N1CCCCC1)c1cc(-c2ccccn2)nc2ccccc12 | 52.8% (active) |
| O=C(NNC(=S)Nc1ccc(Cl)cc1)c1cccs1 | -1.6% (inactive) |
| CCSc1nnc(-c2ccccc2SC)o1 | -75.6% (inactive) |
| CC1CCCC(C(=O)O)N1C(=O)CCSSCCC(=O)N1C(C)CCCC1C(=O)O (configuration not stated) | -1.2% (inactive) |
| O=C(/C=C/c1ccccc1)Oc1ccccc1C(=S)N1CCOCC1 | 15.6% (inactive) |
| Cc1ccc2nc3c(c(N)c2c1)CCN3c1ccccc1 | 0.5% (inactive) |
| Cc1ccc(CNC(=O)CCCCn2c(=O)[nH]c3ccsc3c2=O)cc1 | -4.3% (inactive) |
| COCc1[nH]nc2c1C(c1cc(OC)c(O)c(OC)c1)C(C#N)=C(N)O2 (configuration not stated) | 53.8% (active) |
| O=C(O)c1cc(-c2ccc(/C=C3/SC(=S)N(Cc4ccccc4)C3=O)o2)ccc1Cl | -29.3% (inactive) |
